Data on 4 molecules can be found in PubChem BioAssay.

Test [1] is described as follows: ovarian cancer cell viability with rucaparib, profiling panel, oncology-focused library, rucaparib conditional (AID 1508598). Conditions: patient-derived ovarian cancer cells, CellTiter-Glo viability, 144 h, stronger effect = lower value.
Test [2] can be described thus: survival rescue of mitochondrial mutant cells in low glucose, primary screen, MELAS cybrids, Rieske KO mouse fibroblasts, CellTiter-Glo (AID 1508586;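 active means mean z-score across replicates of 1.96 or higher in either the MELAS or the Rieske mutant cell line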;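 further: z relative to plate mean and SD of compound and empty wells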).
The nature of test [3]: viability rescue of complex I mutant cybrids, primary screen, cell-based, galactose medium, ATP luminescence (AID 1645843;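 active means z-score of at least 1.8 in each of two replicates, scored against plate mean and spread of sample wells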;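 further: positive z means more ATP and so rescue of galactose-driven cybrid death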). The note with it: complex I mutant cybrid cells, 72 h, stronger effect = higher value.
[4] abbreviates: at 5 µM, OCI-P5x cells, with rucaparib 20 µM, 100% = cells with rucaparib alone.
The mark [5] stands for this setting: at 5 µM, OCI-P5x cells, without rucaparib.
The mark [6] stands for this setting: at 0.000305 µM, OCI-C5x cells, with rucaparib 10 µM, 100% = cells with rucaparib alone.
Where [7] appears, read: at 0.000305 µM, OCI-C5x cells, without rucaparib.
Where [8] appears, read: at 0.000305 µM, OCI-P5x cells, with rucaparib 20 µM, 100% = cells with rucaparib alone.
Where [9] appears, read: at 0.000305 µM, OCI-P5x cells, without rucaparib.
Setting [10] is: at 0.00122 µM, OCI-C5x cells, with rucaparib 10 µM, 100% = cells with rucaparib alone.
The mark [11] stands for this setting: at 0.00122 µM, OCI-C5x cells, without rucaparib.
Where [12] appears, read: at 0.00122 µM, OCI-P5x cells, with rucaparib 20 µM, 100% = cells with rucaparib alone.
Where [13] appears, read: at 0.00122 µM, OCI-P5x cells, without rucaparib.
The mark [14] stands for this setting: at 0.00488 µM, OCI-C5x cells, with rucaparib 10 µM, 100% = cells with rucaparib alone.
Where [15] appears, read: at 0.00488 µM, OCI-C5x cells, without rucaparib.
[16] abbreviates: at 0.00488 µM, OCI-P5x cells, with rucaparib 20 µM, 100% = cells with rucaparib alone.
The mark [17] stands for this setting: at 0.00488 µM, OCI-P5x cells, without rucaparib.
The mark [18] stands for this setting: at 0.0195 µM, OCI-C5x cells, with rucaparib 10 µM, 100% = cells with rucaparib alone.
[19] abbreviates: at 0.0195 µM, OCI-C5x cells, without rucaparib.
Setting [20] is: at 0.0195 µM, OCI-P5x cells, with rucaparib 20 µM, 100% = cells with rucaparib alone.
The mark [21] stands for this setting: at 0.0195 µM, OCI-P5x cells, without rucaparib.
The mark [22] stands for this setting: at 0.0781 µM, OCI-C5x cells, with rucaparib 10 µM, 100% = cells with rucaparib alone.
[23] abbreviates: at 0.0781 µM, OCI-C5x cells, without rucaparib.
Where [24] appears, read: at 0.0781 µM, OCI-P5x cells, with rucaparib 20 µM, 100% = cells with rucaparib alone.
Where [25] appears, read: at 0.0781 µM, OCI-P5x cells, without rucaparib.
[26] abbreviates: at 0.313 µM, OCI-C5x cells, with rucaparib 10 µM, 100% = cells with rucaparib alone.
The mark [27] stands for this setting: at 0.313 µM, OCI-C5x cells, without rucaparib.
[28] abbreviates: at 0.313 µM, OCI-P5x cells, with rucaparib 20 µM, 100% = cells with rucaparib alone.
Where [29] appears, read: at 0.313 µM, OCI-P5x cells, without rucaparib.
Setting [30] is: at 1.25 µM, OCI-C5x cells, with rucaparib 10 µM, 100% = cells with rucaparib alone.
Setting [31] is: at 1.25 µM, OCI-C5x cells, without rucaparib.
Setting [32] is: at 1.25 µM, OCI-P5x cells, with rucaparib 20 µM, 100% = cells with rucaparib alone.
Setting [33] is: at 1.25 µM, OCI-P5x cells, without rucaparib.
The mark [34] stands for this setting: at 5 µM, OCI-C5x cells, with rucaparib 10 µM, 100% = cells with rucaparib alone.
Setting [35] is: at 5 µM, OCI-C5x cells, without rucaparib.

Molecules are shown by their SMILES. Activity calls are given as the source filed them.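 How the source made its calls, unless noted: active means normalized viability below 100% at a tested concentration; inactive means the rest.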

As to `C=CCNC1=C2C[C@@H](C)C[C@H](OC)[C@H](O)[C@@H](C)/C=C(\C)[C@H](OC(N)=O)[C@@H](OC)/C=C\C=C(\C)C(=O)NC(=CC1=O)C2=O`, the viability is 2.79% (active) in test [1] (setting [4]) and 1.94% (active) in test [1] (setting [5]).
Consider `CC(C)CCNc1cc(C(=O)N[C@H]2CCCCNC2=O)cc(S(=O)(=O)NC(C)C)c1`, for which the z-score is -0.205 (inactive) in test [2] (MELAS cybrid survival, CellTiter-Glo 48 h, stronger effect = higher value); 0.262 in test [2] (Rieske KO mouse fibroblast survival, CellTiter-Glo 72 h); -0.51 (inactive) in test [3].
Turning to `Nc1ncn([C@@H]2O[C@H](CO)[C@@H](O)[C@@H]2O)c(=O)n1`, the viability in test [1] (setting [6]) is 104% (inactive); in test [1] (setting [7]) it was 128% (inactive); in test [1] (setting [8]) it was 103% (inactive); in test [1] (setting [9]), 125% (inactive); in test [1] (setting [10]), 108% (inactive); in test [1] (setting [11]), 132% (inactive). For the same molecule, the viability is 102% (inactive) in test [1] (setting [12]); 123% (inactive) in test [1] (setting [13]); 114% (inactive) in test [1] (setting [14]); 122% (inactive) in test [1] (setting [15]); 102% (inactive) in test [1] (setting [16]); 116% (inactive) in test [1] (setting [17]). For the same molecule, the viability in test [1] (setting [18]) is 114% (inactive); in test [1] (setting [19]) it was 129% (inactive); in test [1] (setting [20]) it was 110% (inactive); in test [1] (setting [21]), 119% (inactive); in test [1] (setting [22]), 117% (inactive); in test [1] (setting [23]) it was 119% (inactive). Also, the viability in test [1] (setting [24]) was 110% (inactive); in test [1] (setting [25]), 122% (inactive); in test [1] (setting [26]) it was 112% (inactive); in test [1] (setting [27]) it was 124% (inactive); in test [1] (setting [28]), 114% (inactive); in test [1] (setting [29]) it was 122% (inactive). Also, the viability in test [1] (setting [30]) was 110% (inactive); in test [1] (setting [31]), 123% (inactive); in test [1] (setting [32]) it was 105% (inactive); in test [1] (setting [33]), 111% (inactive); in test [1] (setting [34]), 107% (inactive); in test [1] (setting [35]), 109% (inactive). Moreover, the viability in test [1] (setting [4]) was 97.7% (active); in test [1] (setting [5]), 99.1% (active).
For `Cc1cc2c(C(=O)NC[C@H](C)c3ccccc3)c(O)c(O)cc2c(O)c1-c1c(C)cc2c(C(=O)NC[C@H](C)c3ccccc3)c(O)c(O)cc2c1O`, the viability was 120% (inactive) in test [1] (setting [6]); 108% (inactive) in test [1] (setting [7]); 99.3% (active) in test [1] (setting [8]); 89.3% (active) in test [1] (setting [9]); 132% (inactive) in test [1] (setting [10]); 116% (inactive) in test [1] (setting [11]). The viability in test [1] (setting [12]) is 98.5% (active); in test [1] (setting [13]), 89.2% (active); in test [1] (setting [14]) it was 128% (inactive); in test [1] (setting [15]) it was 110% (inactive); in test [1] (setting [16]), 97.9% (active); in test [1] (setting [17]), 91.4% (active). The viability in test [1] (setting [18]) was 124% (inactive); in test [1] (setting [19]) it was 116% (inactive); in test [1] (setting [20]) it was 102% (inactive); in test [1] (setting [21]), 91.3% (active); in test [1] (setting [22]), 122% (inactive); in test [1] (setting [23]), 110% (inactive). The viability is 105% (inactive) in test [1] (setting [24]); 95.4% (active) in test [1] (setting [25]); 119% (inactive) in test [1] (setting [26]); 106% (inactive) in test [1] (setting [27]); 96.3% (active) in test [1] (setting [28]); 93.3% (active) in test [1] (setting [29]). Also, the viability in test [1] (setting [30]) was 123% (inactive); in test [1] (setting [31]) it was 106% (inactive); in test [1] (setting [32]) it was 99.6% (active); in test [1] (setting [33]) it was 91.3% (active); in test [1] (setting [34]), 15.2% (active); in test [1] (setting [35]), 17.1% (active). The viability in test [1] (setting [4]) was 2.71% (active); in test [1] (setting [5]), 9.17% (active).
